In the supplement of paper PMC12532568:
Structures can show the parent of a compound that is named as a salt.

Each compound was assayed on Danio rerio larvae Tg(actc1b:ZsGreen-LC3), 3 dpf (assay: LC3 puncta relative area vs vehicle, with NH4Cl (autophagic flux) (log2 fold change); higher = more autophagy). Settings: 10 µM; treatment time 16 h; NH4Cl: + 100 mM, 4 h.
Procedure: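 Transgenic Tg(actc1b:ZsGreen-map1lc3) zebrafish larvae (2 dpf) were treated for 16 h with Tocris library compounds at 10 µM (n = 12 larvae per compound). Skeletal-muscle LC3 puncta area relative to body area was measured by high-content confocal imaging before and after 4 h of 100 mM NH4Cl (autophagic flux), normalised to vehicle (DMSO), and reported as log2 fold change.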

Compound | LC3 puncta (log2)
c1ccc2c(c1)[I+]c1ccccc1-2 [Diphenyleneiodonium chloride] | 0.545
Cn1cnc(CCN)c1 [N?-Methylhistamine dihydrochloride] | 0.559
Cc1cc(C)cc(C(=O)OC2C[C@H]3CC[C@@H](C2)N3C)c1 (stereo not given in full) [Tropanyl-3,5-dimethylbenzoate] | 0.418
COc1ccc(CNC(=O)/C=C/c2ccc3[nH]cc(CCN(C)C)c3c2)cc1 | 0.115
CN(C(=O)Cc1ccc(Cl)c(Cl)c1)[C@H](CN1CCCC1)c1ccccc1 [ICI 199,441 hydrochloride] | 0.486
O=c1[nH]oc2c1CCNC2 [THIP hydrochloride] | 0.742
S=C=Nc1cccc(C2(N3CCCCC3)CCCCC2)c1 [Metaphit] | 0.576
N[C@@]1(C(=O)O)CC[C@@H](C(=O)O)C1 | 0.292
N=C(NCc1ccc(Cl)cc1)SCCCc1c[nH]cn1 [Clobenpropit dihydrobromide] | 0.922
CCCN(C/C=C/I)C1CCc2ccc(O)cc2C1 (stereo not given) [7-Hydroxy-PIPAT maleate] | 0.264
COC(=O)[C@@H](N)CCCNC(=N)N[N+](=O)[O-] [L-NAME hydrochloride] | 0.657
CCCCCCC[n+]1ccc(-c2cc[n+](CCCCCCC)cc2)cc1 [DHBP dibromide] | 0.343
O=C(O)/C=C/CO [trans-4-Hydroxycrotonic acid] | 0.0547
CC(=O)N1CC[N+](C)(C)CC1 [4-Acetyl-1,1-dimethylpiperazinium iodide] | 0.151
Cc1onc(O)c1C[C@H](N)C(=O)O | 0.29
O=C1NCN(c2ccccc2)C12CCN(CC1COc3ccccc3O1)CC2 (stereo not given) [Spiroxatrine] | 0.649
CC[N+](CC)(CCCNC1=CC(=O)C(NCCC[N+](CC)(CC)Cc2ccccc2)=CC1=O)Cc1ccccc1 [Benzoquinonium dibromide] | 0.386
COc1ccc(C(=O)N2CCCC2=O)cc1 [Aniracetam] | 0.0699
Cc1onc(O)c1CC(N)C(=O)O (racemic) | 0.2
Clc1cccc(SC2CCNCC2)n1 [Anpirtoline hydrochloride] | 0.148

Compound | LC3 puncta (log2)
CC(=O)NCCc1c[nH]c2ccccc12 [N-Acetyltryptamine] | 0.0329
CC(C)C[C@H]1C(=O)N2CCC[C@H]2[C@]2(O)O[C@](NC(=O)[C@@H]3C=C4c5cccc6[nH]c(Br)c(c56)C[C@H]4N(C)C3)(C(C)C)C(=O)N12 [Bromocriptine mesylate] | 0.623
CC(C(=O)OC1CC2CCC(C1)N2C)c1ccc(Br)cc1 (stereo not given) [PG-9 maleate] | 0.169
CC(N)Cc1cnc[nH]1 (stereo not given) | 0.293
NCCc1c[nH]c2ccc(C(N)=O)cc12 [5-Carboxamidotryptamine maleate] | 0.571
CO[C@]12C[C@@H](COC(=O)c3cncc(Br)c3)CN(C)[C@@H]1Cc1cn(C)c3cccc2c13 [Nicergoline] | 0.397
CS(=O)(=O)Nc1ccc(Cc2noc(-c3ccc4[nH]cc(CCN)c4c3)n2)cc1 | 0.382
c1ccc2sc(C3(N4CCCCC4)CCCCC3)cc2c1 [BTCP maleate] | 0.575
N[C@@H](Cn1oc(=O)[nH]c1=O)C(=O)O [L-Quisqualic acid] | 0.686
Oc1ccc2c3c1O[C@H]1c4[nH]c5ccccc5c4C[C@@]4(O)[C@@H](C2)N(CC2CC2)CC[C@]314 [Naltrindole hydrochloride] | 0.551
Fc1ccc(C(OCCN2CCN(C/C=C/c3ccccc3)CC2)c2ccc(F)cc2)cc1 | 0.995
N=C(N)NN [Aminoguanidine hydrochloride] | 0.662
CCCN(CCC)C1CCc2ccc(O)cc2C1 (stereo not given) [7-Hydroxy-DPAT hydrobromide] | 0.179
C=CCN1C[C@H](C)N([C@H](c2ccc(C(=O)N(CC)CC)cc2)c2cccc(OC)c2)C[C@H]1C | 0.846
c1ccc(C2CNCc3ccccc32)cc1 (stereo not given) [4-Phenyl-1,2,3,4-tetrahydroisoquinoline hydrochloride] | 0.39
c1ccc(CCCCN2CCC(c3ccccc3)CC2)cc1 [4-PPBP maleate] | 0.486
O=C(CCCN1CCC2(CC1)C(=O)N(Cc1cccc(F)c1)CN2c1ccccc1)c1ccc(F)cc1 [3'-Fluorobenzylspiperone maleate] | 1.38
CCCN[C@@H]1CCc2c(OC)cccc2[C@@H]1C [(+)-AJ 76 hydrochloride] | 0.353
Fc1ccc(C(OCCN2CCN(CCCc3ccccc3)CC2)c2ccc(F)cc2)cc1 | 0.781
Cc1nc(N)sc1CCN [Amthamine dihydrobromide] | 0.697
